Measurements: PubChem BioAssay AID504465 (National Center for Advancing Translational Sciences (NCATS), 2011)
Among all 2,100 compounds or so, about 210 (10%) were called active. Another 53% or so got no clear call; they are omitted. The list shows a part of the results. Unmarked numbers belong to inactive results. Calls come from the whole dose curve; as a rule, active = well fitted inhibition curve with a large enough effect; inconclusive = small, poorly fitted or top-dose-only effect, or effect the other way; inactive = no such curve, though single readings can be large or run the other way.

Experiment: IN Cell qHTS Assay for Inhibitors of the mTORC1 Signaling Pathway in MEF (Tsc2-/-, p53-/-) Cells: Sytravon; note: nearly all actives have a fitted effect of over 60% in size
Conditions: phospho-rpS6 immunofluorescence, 24 h; series mostly up to 38.3 µM; activity, negative = inhibition: at the top concentration
In short: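 Immunofluorescence of rpS6 phosphorylation (Ser235/236) in mouse embryonic fibroblasts lacking Tsc2 and p53, after 24 h compound exposure; Hoechst-normalized signal imaged, each well scored as % active cells relative to rapamycin (7.5 nM) and DMSO controls.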
Potency is the fitted concentration of half-maximal effect.

In order of rising “activity, negative = inhibition” value:
1. Cc1cccc(C(=O)Nc2c(C(=O)NCc3ccc(Cl)cc3)sc3nc(C)cc(C)c23)c1  -100%
2. Cc1ccc(-c2cnc(NCc3ccc(C(F)(F)F)cc3)n2C)cc1  -41.9%
3. Cc1cc(C)c(NC(=O)Cn2cc(S(=O)(=O)Cc3ccccc3F)c3ccccc32)c(C)c1  -29.4%
4. COc1ccc(S(=O)(=O)N(C)Cc2nc(-c3cccc(C)c3)no2)cc1  -29.1%
5. CCSc1nc2ccccc2c(OCc2cc(C(=O)OC)ccc2OC)c1C(=O)OC  -27.8%
6. COc1cc(OC)cc(C(=O)Nc2cc3nn(-c4ccccc4)nc3cc2Cl)c1  -26.8%
7. CCCCN(C)CCNC(=O)Cn1ncc2c3ccccc3n(CCC)c2c1=O  -26.3%
8. Cn1nnnc1SCCCNCc1cccc(OCc2ccccc2Cl)c1  -25.9%
9. COc1cccc(-n2ccnc2SCC(=O)Nc2nc3ccc(C)cc3s2)c1  -25%
10. CC1CCN(S(=O)(=O)c2ccc3nc(Nc4cccc(F)c4)ccc3c2)CC1  -24.8%
11. Cc1nnc(N2CCCC(C(=O)Nc3cc(F)ccc3F)C2)c2nn(-c3ccccc3)c(C)c12 (centres undefined)  -20.1%
12. O=C(Cn1cc(S(=O)(=O)Cc2cccc(Cl)c2)c2ccccc21)Nc1ccccc1C(F)(F)F  -19.7%
13. COCCCNC(=O)c1sc2nc(C)c(C(=O)Nc3ccc(C)cc3C)c(-c3ccc(Cl)cc3)c2c1N  -18.8%
14. CCCN1C(=O)C(Cc2nc3ccccc3c(=O)n2CC)c2ccccc21 (centres undefined)  -18.6%
15. Cc1ccccc1C(=O)N1CCC(c2nc3ccccc3s2)CC1  -16.3%
16. O=C(CSc1nccn1-c1ccc(Cl)cc1)Nc1ccc(Cl)c(Cl)c1  -14.3%
17. COc1ccc2c(c1)c(=O)c(C(=O)c1ccc(C)cc1)cn2Cc1ccccc1F  -12.8%
18. CCC1=Nc2cc(C(=O)NC3CCC(C)CC3)ccc2Sc2ccc(C)cc21 (centres undefined)  -12%
19. CC(C)N(C(=O)CSc1cn(CC(=O)N2CCCCCC2)c2ccccc12)C(C)C  -11.6%
20. O=C(NCc1ccccc1Cl)C1CCCN(c2nc3ccccc3n3cccc23)C1 (centres undefined)  -2.13%
21. CC(C)c1ccc(NC(=O)CSC2=Nc3ccccc3C3=NC(CCC(=O)NCc4ccc(F)cc4)C(=O)N23)cc1 (centres undefined)  -1.18%
22. COc1ccccc1NC(=O)c1c(NCc2ccc(C)o2)sc2c1CCC(C)C2 (centres undefined)  0%
23. CCCCNC(=O)c1cc(-c2cccnc2)nc2ccc(S(=O)(=O)NCCCC)cc12  0%
24. COc1ccc(NC(=O)CCCN2C(=O)CCn3nc(-c4cn(C)c5ccccc45)cc32)cc1  0.526%
25. CSc1cccc(NC(=O)Cn2cnc(S(=O)(=O)N3CCCC3)c2)c1  0.892%
26. O=C(CCn1cnc2onc(-c3ccc(F)cc3)c2c1=O)Nc1ccc(F)c(Cl)c1  1.08%
27. CC(C)(C)c1ccc(S(=O)(=O)NCc2ccc3c(c2)CCN3C(=O)c2ccccc2)cc1  2.27%
28. CCOC(=O)C1=C(C)NC(=O)NC1c1cn(-c2ccccc2)nc1-c1ccc(OC(C)C)cc1 (centres undefined)  2.95%
29. Cc1ccc(-c2noc(-c3ccccc3NC(=O)C3CC(=O)N(c4cccc(C)c4)C3)n2)cc1 (centres undefined)  3.66%
30. Cc1cc(C)c(NC(=O)c2sc3nc(C)cc(C)c3c2NC(=O)c2ccccc2)c(C)c1  4.6%
31. CC1=Nc2cc(C(=O)NC3CCCC3)ccc2Sc2ccc(Br)cc21  5.6%
32. Cc1cccc(-n2c(C)nc3cc(C(=O)NC4CCCCCC4)ccc32)c1  6.25%
33. Cc1ccc(NC(=O)c2cc(S(=O)(=O)N3CCc4ccccc43)ccc2F)cc1Cl  6.25%
34. Cc1ccccc1OCc1cc(=O)n2c(-c3ccccc3)csc2n1  7.14%
35. Cc1noc(/C=C/N(C)C)c1S(=O)(=O)N1CCCC(C(=O)Nc2ccc(F)cc2F)C1 (centres undefined)  10.5%
36. C#CCOc1c(Br)cc(C2C(C(=O)OC)=C(C)NC3=C2C(=O)c2ccccc23)cc1OCC (centres undefined)  15.3%
37. O=C(Nc1ccc(F)cc1F)c1noc2c1CCc1ccccc1-2  19.6%
38. CC(C)(C)c1ccc(NC(=O)CSc2nnc3scc(-c4ccccc4)n23)cc1  29.3%

In the case of `CN(C)c1ccc(NC(=O)Cn2cc(S(=O)(=O)Cc3ccccc3Cl)c3ccccc32)cc1`, the Potency is reported as 10.4 µM (active).
In the case of `Cc1ccc(CNC(=O)Cn2cc(S(=O)(=O)Cc3ccccc3F)c3ccccc32)cc1`, the Potency is reported as 18.5 µM (active).
With `COc1ccc(-n2nc3c(N4CCCC(C(=O)NCc5ccccc5C)C4)nnc(C)c3c2C)cc1` (centres undefined) the Potency was 5.85 µM (active).
With `CCc1nnc(NC(=O)c2nc(S(=O)(=O)Cc3cccc(C)c3)ncc2Cl)s1` the Potency was 9.27 µM (active).
For `CCc1nnc(NC(=O)c2nc(S(=O)(=O)Cc3ccc(C)cc3)ncc2Cl)s1`, the Potency was 20.7 µM (active).
In the case of `Cc1nnc(NC(=O)c2nc(S(=O)(=O)Cc3ccccc3)ncc2Cl)s1`, the Potency is reported as 16.5 µM (active).
In the case of `COc1ccc2nc(NC(=O)c3nc(S(=O)(=O)Cc4ccccc4)ncc3Cl)sc2c1`, the Potency is reported as 5.85 µM (active).
In the case of `Cc1ccccc1CS(=O)(=O)c1ncc(Cl)c(C(=O)Nc2nnc(C(C)C)s2)n1`, the Potency is reported as 13.1 µM (active).
With `O=S(=O)(c1ccc(-c2csc(=Nc3ccc(OC(F)(F)Cl)cc3)n2CCCO)cc1)N1CCCC1` the Potency was 1.85 µM (active).
For `Cc1cc(C)c2c(NC(=O)c3ccccc3Cl)c(C(=O)Nc3ccc(C)c(C)c3)sc2n1`, the Potency was 1.65 µM (active).
With `Cc1ccc(C(=O)Nc2c(C(=O)NCc3ccc(Cl)cc3)sc3nc(C)cc(C)c23)cc1` the Potency was 11.7 µM (active).
